# This is one part of a sample in which the strongest signals are shown more often than they occur.
# B1: GNL (Galanthus nivalis) (protein)
# chain: MGHHHHHHHHYGTLENGHWLMVGMSIFSKDRTVELRMQDDGKLAIYYNDHCAWQSTAQQVNNAKGAVMQGDGNFCIYDKNGKATWHTNTAAPSGDSHTFVSVQDDGNLVLYKNNGATPIWSSKSNK
# What was measured:
# Test in all cases: glycan array binding signal (z-score within array); higher = stronger binding
# Details in all cases: glycan notation: IUPAC condensed, linker removed
# [1] = biological target: GlcNAc(a1-4)Gal(b1-4)GlcNAc
# Method in brief: (§1)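 The Consortium for Functional Glycomics database supplied 3228 glycan arrays, of which those lacking an available protein sequence were dropped. The binding signal, a within-array Z-score, was averaged across arrays of the same protein sequence and across linkers. Negative scores can be read as non-binding.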
# [2] = biological target: GlcNAc(a1-4)Gal(b1-4)GlcNAc(b1-3)Gal(b1-4)[Fuc(a1-3)]GlcNAc(b1-3)Gal(b1-4)[Fuc(a1-3)]GlcNAc
# Method in brief: as §1
# [3] = biological target: GlcNAc(b1-2)Man(a1-3)[GlcNAc(b1-2)Man(a1-6)]Man(b1-4)GlcNAc(b1-4)GlcNAc
# Method in brief: as §1
# [4] = biological target: GlcNAc(b1-2)[GlcNAc(b1-4)]Man(a1-3)[GlcNAc(b1-4)][GlcNAc(b1-2)[GlcNAc(b1-6)]Man(a1-6)]Man(b1-4)GlcNAc(b1-4)GlcNAc
# Method in brief: as §1
# [5] = biological target: GlcNAc(b1-3)Gal(b1-4)GlcNAc
# Method in brief: as §1
# [6] = biological target: GlcNAc(b1-3)Gal(b1-4)GlcNAc(b1-2)Man(a1-3)[GlcNAc(b1-3)Gal(b1-4)GlcNAc(b1-2)Man(a1-6)]Man(b1-4)GlcNAc(b1-4)GlcNAc
# Method in brief: as §1
# [7] = biological target: GlcNAc(b1-3)Gal(b1-4)GlcNAc(b1-3)GalNAc
# Method in brief: as §1
# [8] = biological target: GlcNAc(b1-3)Gal(b1-4)GlcNAc(b1-6)[GlcNAc(b1-3)]Gal(b1-4)GlcNAc
# Method in brief: as §1
# [9] = biological target: GlcNAc(b1-4)GlcNAc(b1-4)GlcNAc(b1-4)GlcNAc(b1-4)GlcNAc(b1-4)GlcNAc
# Method in brief: as §1
# [10] = biological target: GlcNAc6S(b1-3)Gal(b1-4)GlcNAc
# Method in brief: as §1
# [11] = biological target: Man(a1-2)Man(a1-3)Man
# Method in brief: as §1
# [12] = biological target: Man(a1-3)[Man(a1-6)]Man(a1-6)[Man(a1-3)]Man(b1-4)GlcNAc(b1-4)GlcNAc
# Method in brief: as §1
# [13] = biological target: Neu5Ac(a2-3)Gal(b1-3)GlcNAc(b1-2)Man
# Method in brief: as §1
# [14] = biological target: Neu5Ac(a2-3)Gal(b1-3)GlcNAc(b1-2)Man(a1-3)[GlcNAc(b1-4)][Neu5Ac(a2-3)Gal(b1-3)GlcNAc(b1-2)Man(a1-6)]Man(b1-4)GlcNAc(b1-4)GlcNAc
# Method in brief: as §1
# [15] = biological target: Neu5Ac(a2-3)Gal(b1-3)GlcNAc(b1-3)Gal(b1-3)GlcNAc
# Method in brief: as §1
# [16] = biological target: Neu5Ac(a2-3)Gal(b1-3)[Fuc(a1-4)]GlcNAc(b1-3)Gal(b1-4)[Fuc(a1-3)]GlcNAc
# Method in brief: as §1
# [17] = biological target: Neu5Ac(a2-3)Gal(b1-3)[Neu5Ac(a2-6)]GlcNAc(b1-3)[Fuc(a1-3)[Gal(b1-4)]GlcNAc(b1-6)]Gal(b1-4)Glc
# Method in brief: as §1
# [18] = biological target: Neu5Ac(a2-3)Gal(b1-3)]Neu5Ac(a2-3)Gal(b1-4)]GlcNAc
# Method in brief: as §1
# [19] = biological target: Neu5Ac(a2-3)Gal(b1-4)GlcNAc(b1-2)Man(a1-3)[GlcNAc(b1-4)][Neu5Ac(a2-3)Gal(b1-4)GlcNAc(b1-2)Man(a1-6)]Man(b1-4)GlcNAc(b1-4)GlcNAc
# Method in brief: as §1
# [20] = biological target: Neu5Ac(a2-3)Gal(b1-4)GlcNAc(b1-2)[Neu5Ac(a2-3)Gal(b1-4)GlcNAc(b1-6)]Man(a1-6)[Neu5Ac(a2-3)Gal(b1-4)GlcNAc(b1-2)Man(a1-3)]Man(b1-4)GlcNAc(b1-4)GlcNAc
# Method in brief: as §1
# [21] = biological target: Neu5Ac(a2-3)Gal(b1-4)GlcNAc(b1-6)[Neu5Ac(a2-3)Gal(b1-3)]GalNAc
# Method in brief: as §1
# [22] = biological target: Neu5Ac(a2-3)Gal(b1-4)[Fuc(a1-3)]GlcNAc(b1-2)Man
# Method in brief: as §1
# [23] = biological target: Neu5Ac(a2-3)GalNAc
# Method in brief: as §1
# [24] = biological target: Neu5Ac(a2-6)Gal(b1-4)GlcNAc(b1-2)Man(a1-3)[Man(a1-6)]Man(b1-4)GlcNAc(b1-4)GlcNAc
# Method in brief: as §1
# [25] = biological target: Neu5Ac(a2-6)Gal(b1-4)GlcNAc(b1-2)Man(a1-6)[GlcNAc(b1-2)Man(a1-3)]Man(b1-4)GlcNAc(b1-4)GlcNAc
# Method in brief: as §1
# [26] = biological target: Neu5Ac(a2-6)Gal(b1-4)GlcNAc(b1-3)Gal(b1-4)GlcNAc(b1-6)[Gal(b1-3)]GalNAc
# Method in brief: as §1
# [27] = biological target: Neu5Ac(a2-6)Gal(b1-4)GlcNAc(b1-6)GalNAc
# Method in brief: as §1
# [28] = biological target: Neu5Ac(a2-6)Gal(b1-4)GlcNAc(b1-6)[Gal(b1-3)]GalNAc
# Method in brief: as §1
# [29] = biological target: Neu5Ac(a2-8)Neu5Ac
# Method in brief: as §1
# [30] = biological target: Neu5Ac(a2-8)Neu5Ac(a2-3)Gal(b1-3)GalNAc(b1-4)[Neu5Ac(a2-3)]Gal(b1-4)Glc
# Method in brief: as §1
# [31] = biological target: Neu5Gc(a2-8)Neu5Gc(a2-6)Gal(b1-4)GlcNAc
# Method in brief: as §1
binder,measurement,setting,value
B1,glycan array binding signal (z-score),[1],-0.25
same,glycan array binding signal (z-score),[2],-0.175
same,glycan array binding signal (z-score),[3],8.74
same,glycan array binding signal (z-score),[4],-0.284
same,glycan array binding signal (z-score),[5],-0.226
same,glycan array binding signal (z-score),[6],0.679
same,glycan array binding signal (z-score),[7],-0.013
same,glycan array binding signal (z-score),[8],-0.255
same,glycan array binding signal (z-score),[9],-0.24
same,glycan array binding signal (z-score),[10],-0.28
same,glycan array binding signal (z-score),[11],-0.18
same,glycan array binding signal (z-score),[12],-0.2
same,glycan array binding signal (z-score),[13],-0.208
same,glycan array binding signal (z-score),[14],-0.228
same,glycan array binding signal (z-score),[15],-0.212
same,glycan array binding signal (z-score),[16],-0.191
same,glycan array binding signal (z-score),[17],-0.137
same,glycan array binding signal (z-score),[18],-0.172
same,glycan array binding signal (z-score),[19],-0.295
same,glycan array binding signal (z-score),[20],-0.159
same,glycan array binding signal (z-score),[21],-0.286
same,glycan array binding signal (z-score),[22],-0.295
same,glycan array binding signal (z-score),[23],-0.251
same,glycan array binding signal (z-score),[24],5.43
same,glycan array binding signal (z-score),[25],5.03
same,glycan array binding signal (z-score),[26],-0.216
same,glycan array binding signal (z-score),[27],-0.235
same,glycan array binding signal (z-score),[28],-0.133
same,glycan array binding signal (z-score),[29],-0.189
same,glycan array binding signal (z-score),[30],-0.285
same,glycan array binding signal (z-score),[31],-0.194

# Source: the supplement of paper PMC8728848
